# In PMC7862700, “An all-to-all approach to the identification of sequence-specific readers for epigenetic DNA modifications on cytosine”:
# Legend:
# Experiment in all cases: DAPPL (digital affinity profiling via proximity ligation, sequencing); 10 mM Tris-HCl pH 7.5, 50 mM NaCl, 1 mM DTT, 4% glycerol, room temperature, 30 min; GST-TFs on glutathione beads, 16-mer random dsDNA library, 0.1% formaldehyde crosslink after washing; high values mean tight binding
# FLI1 = target: T1, FLI1 (Homo sapiens, UniProt Q01543 1-452); details: protein: recombinant; tags: N-terminal GST; dsDNA, one strand shown
# T1 sequence: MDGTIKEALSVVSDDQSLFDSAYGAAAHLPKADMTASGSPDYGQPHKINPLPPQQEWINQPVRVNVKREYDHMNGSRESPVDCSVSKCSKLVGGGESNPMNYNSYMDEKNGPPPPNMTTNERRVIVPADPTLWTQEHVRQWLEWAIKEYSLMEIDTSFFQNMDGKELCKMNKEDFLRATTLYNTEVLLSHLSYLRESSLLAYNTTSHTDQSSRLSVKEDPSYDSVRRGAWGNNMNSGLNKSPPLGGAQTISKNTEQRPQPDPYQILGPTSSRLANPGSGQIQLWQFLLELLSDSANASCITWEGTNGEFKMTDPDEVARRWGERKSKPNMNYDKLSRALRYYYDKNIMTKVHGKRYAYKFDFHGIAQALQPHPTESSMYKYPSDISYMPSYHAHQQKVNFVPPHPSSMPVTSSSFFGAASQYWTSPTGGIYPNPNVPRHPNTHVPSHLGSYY
# How it was run: (§1)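 Sequencing on an Illumina NextSeq500 followed washing, crosslinking with 0.1% formaldehyde, proximity ligation (BsaI/T4 ligase, 1 h, 37 °C) and PCR amplification of pools that had been incubated for 30 min at room temperature with 200 nmole of a random double-stranded 16-mer DNA library in Tris/NaCl/DTT/glycerol buffer. Each pool held DNA-barcoded human transcription factors, expressed in yeast as GST fusions and captured on glutathione beads, plus a tag-only sample. Binding signal is a hexamer's read frequency for a factor divided by its frequency in the tag-only sample.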
# ELK1 = target: T2, ELK1 (Homo sapiens, UniProt P19419 1-428); details: protein: recombinant; tags: N-terminal GST; dsDNA, one strand shown
# T2 sequence: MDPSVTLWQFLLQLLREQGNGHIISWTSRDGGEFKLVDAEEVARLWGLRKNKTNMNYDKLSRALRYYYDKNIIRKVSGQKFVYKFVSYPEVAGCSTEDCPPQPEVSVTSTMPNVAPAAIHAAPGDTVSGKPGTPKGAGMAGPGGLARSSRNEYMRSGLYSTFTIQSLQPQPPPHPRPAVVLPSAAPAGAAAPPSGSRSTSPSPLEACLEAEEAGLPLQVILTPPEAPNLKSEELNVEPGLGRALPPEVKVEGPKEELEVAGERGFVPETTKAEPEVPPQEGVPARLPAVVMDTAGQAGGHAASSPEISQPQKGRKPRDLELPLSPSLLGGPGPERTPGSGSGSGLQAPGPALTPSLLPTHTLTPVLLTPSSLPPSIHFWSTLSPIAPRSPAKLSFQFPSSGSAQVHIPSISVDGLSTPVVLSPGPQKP
# How it was run: as §1
# GABPA = target: T3, GABPA (Homo sapiens, UniProt Q06546 1-454); details: protein: recombinant; tags: N-terminal GST; dsDNA, one strand shown
# T3 sequence: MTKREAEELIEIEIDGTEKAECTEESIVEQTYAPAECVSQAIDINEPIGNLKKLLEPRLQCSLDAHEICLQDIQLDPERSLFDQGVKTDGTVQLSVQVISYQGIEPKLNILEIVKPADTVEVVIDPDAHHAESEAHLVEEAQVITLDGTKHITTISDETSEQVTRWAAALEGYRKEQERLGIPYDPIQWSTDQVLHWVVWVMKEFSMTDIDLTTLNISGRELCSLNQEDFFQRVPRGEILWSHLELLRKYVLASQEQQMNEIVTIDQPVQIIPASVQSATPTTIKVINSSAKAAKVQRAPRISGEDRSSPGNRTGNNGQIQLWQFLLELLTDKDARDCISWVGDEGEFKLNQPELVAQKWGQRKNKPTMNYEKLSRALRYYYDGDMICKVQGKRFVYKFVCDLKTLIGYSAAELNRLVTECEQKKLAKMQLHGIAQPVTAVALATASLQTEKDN
# How it was run: as §1
# ERG = target: T4, ERG (Homo sapiens, UniProt P11308 1-479); details: protein: recombinant; tags: N-terminal GST; dsDNA, one strand shown
# T4 sequence: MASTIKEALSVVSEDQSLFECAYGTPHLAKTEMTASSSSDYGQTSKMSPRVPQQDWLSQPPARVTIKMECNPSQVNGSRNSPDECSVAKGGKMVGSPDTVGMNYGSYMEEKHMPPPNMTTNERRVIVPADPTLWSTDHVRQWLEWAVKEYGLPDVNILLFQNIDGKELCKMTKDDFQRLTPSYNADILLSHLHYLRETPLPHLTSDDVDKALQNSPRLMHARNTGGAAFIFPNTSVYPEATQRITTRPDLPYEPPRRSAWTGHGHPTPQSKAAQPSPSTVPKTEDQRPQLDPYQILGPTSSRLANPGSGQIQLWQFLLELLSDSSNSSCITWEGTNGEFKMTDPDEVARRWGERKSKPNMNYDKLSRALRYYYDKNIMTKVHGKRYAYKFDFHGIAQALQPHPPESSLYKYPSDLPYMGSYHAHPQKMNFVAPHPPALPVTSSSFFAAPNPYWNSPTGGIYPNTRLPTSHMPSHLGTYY
# How it was run: as §1
# ELF1 = ELF1 (Homo sapiens, UniProt P32519 1-619); details: protein: recombinant; tags: N-terminal GST; dsDNA, one strand shown
# How it was run: as §1
# EHF = target: T5, EHF (Homo sapiens, UniProt Q9NZC4 1-300); details: protein: recombinant; tags: N-terminal GST; dsDNA, one strand shown
# T5 sequence: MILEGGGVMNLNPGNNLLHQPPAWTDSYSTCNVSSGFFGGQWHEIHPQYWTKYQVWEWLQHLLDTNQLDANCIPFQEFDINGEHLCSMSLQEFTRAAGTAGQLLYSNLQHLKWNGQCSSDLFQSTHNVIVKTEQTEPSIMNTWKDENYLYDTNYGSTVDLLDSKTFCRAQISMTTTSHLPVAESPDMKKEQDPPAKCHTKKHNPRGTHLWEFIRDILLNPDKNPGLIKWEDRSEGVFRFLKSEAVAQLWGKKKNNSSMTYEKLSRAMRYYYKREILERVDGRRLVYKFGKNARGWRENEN
# How it was run: as §1
# SPI1 = SPI1 (Homo sapiens, UniProt P17947 1-270); details: protein: recombinant; tags: N-terminal GST; dsDNA, one strand shown
# How it was run: as §1
# SPIB = SPIB (Homo sapiens, UniProt Q01892 1-262); details: protein: recombinant; tags: N-terminal GST; dsDNA, one strand shown
# How it was run: as §1
# ELK3 = target: T6, ELK3 (Homo sapiens, UniProt P41970 1-407); details: protein: recombinant; tags: N-terminal GST; dsDNA, one strand shown
# T6 sequence: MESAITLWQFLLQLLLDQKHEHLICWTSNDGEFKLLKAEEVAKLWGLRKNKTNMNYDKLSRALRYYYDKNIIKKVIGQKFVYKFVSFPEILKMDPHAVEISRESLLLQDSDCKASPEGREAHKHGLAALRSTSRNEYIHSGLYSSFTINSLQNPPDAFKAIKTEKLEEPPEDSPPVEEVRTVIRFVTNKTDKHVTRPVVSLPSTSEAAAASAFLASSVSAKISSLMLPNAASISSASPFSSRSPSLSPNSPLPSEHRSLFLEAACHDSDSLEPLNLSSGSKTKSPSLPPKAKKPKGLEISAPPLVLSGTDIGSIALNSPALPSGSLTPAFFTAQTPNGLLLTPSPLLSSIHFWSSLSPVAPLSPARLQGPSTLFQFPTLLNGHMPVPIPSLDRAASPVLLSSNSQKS
# How it was run: as §1
# FEV = target: T7, FEV (Homo sapiens, UniProt Q99581 1-238); details: protein: recombinant; tags: N-terminal GST; dsDNA, one strand shown
# T7 sequence: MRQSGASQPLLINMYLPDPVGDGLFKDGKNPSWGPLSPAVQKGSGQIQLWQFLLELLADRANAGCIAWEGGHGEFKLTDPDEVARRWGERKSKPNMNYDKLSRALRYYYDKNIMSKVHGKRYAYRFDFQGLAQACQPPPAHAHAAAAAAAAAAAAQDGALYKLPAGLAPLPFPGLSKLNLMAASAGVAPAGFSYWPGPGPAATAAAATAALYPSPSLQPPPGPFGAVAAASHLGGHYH
# How it was run: as §1
# ETV5 = ETV5 (Homo sapiens, UniProt P41161 1-510); details: protein: recombinant; tags: N-terminal GST; dsDNA, one strand shown
# How it was run: as §1
# HSF1 = HSF1 (Homo sapiens, UniProt Q00613 1-529); details: protein: recombinant; tags: N-terminal GST; chain copies: 3; dsDNA, one strand shown
# How it was run: as §1
# SPIC = target: T8, SPIC (Homo sapiens, UniProt Q8N5J4 1-248); details: protein: recombinant; tags: N-terminal GST; dsDNA, one strand shown
# T8 sequence: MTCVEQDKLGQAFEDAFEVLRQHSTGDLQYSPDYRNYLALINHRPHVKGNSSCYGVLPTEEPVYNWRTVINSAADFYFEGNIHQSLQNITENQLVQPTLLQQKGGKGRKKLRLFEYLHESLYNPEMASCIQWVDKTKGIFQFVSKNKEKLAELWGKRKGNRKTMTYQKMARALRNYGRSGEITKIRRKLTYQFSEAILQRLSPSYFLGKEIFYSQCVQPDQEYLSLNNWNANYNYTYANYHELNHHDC
# How it was run: as §1
# ELF4 = ELF4 (Homo sapiens, UniProt Q99607 1-663); details: protein: recombinant; tags: N-terminal GST; dsDNA, one strand shown
# How it was run: as §1
# ELK4 = target: T9, ELK4 (Homo sapiens, UniProt P28324-2 1-405); details: protein: recombinant; tags: N-terminal GST; dsDNA, one strand shown
# T9 sequence: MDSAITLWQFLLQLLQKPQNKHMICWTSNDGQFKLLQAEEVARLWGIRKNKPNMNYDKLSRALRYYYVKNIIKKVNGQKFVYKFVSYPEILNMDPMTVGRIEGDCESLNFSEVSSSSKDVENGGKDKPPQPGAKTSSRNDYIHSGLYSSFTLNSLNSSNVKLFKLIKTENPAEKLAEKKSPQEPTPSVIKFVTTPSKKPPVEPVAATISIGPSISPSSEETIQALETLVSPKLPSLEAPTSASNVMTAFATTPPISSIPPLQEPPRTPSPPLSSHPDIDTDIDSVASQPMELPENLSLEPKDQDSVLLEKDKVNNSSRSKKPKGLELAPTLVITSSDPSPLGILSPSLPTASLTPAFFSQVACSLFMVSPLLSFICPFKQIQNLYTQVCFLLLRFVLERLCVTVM
# How it was run: as §1
# ETV2 = target: T10, ETV2 (Homo sapiens, UniProt O00321 1-342); details: protein: recombinant; tags: N-terminal GST; dsDNA, one strand shown
# T10 sequence: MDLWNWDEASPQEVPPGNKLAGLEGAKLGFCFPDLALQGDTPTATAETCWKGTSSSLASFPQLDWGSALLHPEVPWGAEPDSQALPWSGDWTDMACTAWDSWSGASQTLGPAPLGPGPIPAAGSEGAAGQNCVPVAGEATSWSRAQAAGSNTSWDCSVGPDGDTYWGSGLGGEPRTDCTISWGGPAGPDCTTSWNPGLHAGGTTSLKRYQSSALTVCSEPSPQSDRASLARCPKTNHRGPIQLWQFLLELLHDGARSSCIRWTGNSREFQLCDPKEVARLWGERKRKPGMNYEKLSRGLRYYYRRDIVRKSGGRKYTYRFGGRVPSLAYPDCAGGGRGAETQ
# How it was run: as §1
# ELF3 = target: T11, ELF3 (Homo sapiens, UniProt P78545 1-371); details: protein: recombinant; tags: N-terminal GST; dsDNA, one strand shown
# T11 sequence: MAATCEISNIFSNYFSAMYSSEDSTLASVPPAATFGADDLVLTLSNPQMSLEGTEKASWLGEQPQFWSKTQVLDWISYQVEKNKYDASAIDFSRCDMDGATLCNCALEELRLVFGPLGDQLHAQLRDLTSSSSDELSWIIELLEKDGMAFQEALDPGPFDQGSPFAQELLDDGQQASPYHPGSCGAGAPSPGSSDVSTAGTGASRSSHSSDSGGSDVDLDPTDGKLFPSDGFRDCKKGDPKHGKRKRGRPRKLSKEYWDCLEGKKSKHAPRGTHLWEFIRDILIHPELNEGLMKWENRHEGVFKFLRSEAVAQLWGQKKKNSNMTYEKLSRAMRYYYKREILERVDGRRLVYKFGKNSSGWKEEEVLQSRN
# How it was run: as §1
# CRX = CRX (Homo sapiens, UniProt O43186 1-299); details: protein: recombinant; tags: N-terminal GST; dsDNA, one strand shown
# How it was run: as §1
# ETV1 = ETV1 (Homo sapiens, UniProt P50549 1-477); details: protein: recombinant; tags: N-terminal GST; dsDNA, one strand shown
# How it was run: as §1
# HSF1, sequence (Q00613 whole entry): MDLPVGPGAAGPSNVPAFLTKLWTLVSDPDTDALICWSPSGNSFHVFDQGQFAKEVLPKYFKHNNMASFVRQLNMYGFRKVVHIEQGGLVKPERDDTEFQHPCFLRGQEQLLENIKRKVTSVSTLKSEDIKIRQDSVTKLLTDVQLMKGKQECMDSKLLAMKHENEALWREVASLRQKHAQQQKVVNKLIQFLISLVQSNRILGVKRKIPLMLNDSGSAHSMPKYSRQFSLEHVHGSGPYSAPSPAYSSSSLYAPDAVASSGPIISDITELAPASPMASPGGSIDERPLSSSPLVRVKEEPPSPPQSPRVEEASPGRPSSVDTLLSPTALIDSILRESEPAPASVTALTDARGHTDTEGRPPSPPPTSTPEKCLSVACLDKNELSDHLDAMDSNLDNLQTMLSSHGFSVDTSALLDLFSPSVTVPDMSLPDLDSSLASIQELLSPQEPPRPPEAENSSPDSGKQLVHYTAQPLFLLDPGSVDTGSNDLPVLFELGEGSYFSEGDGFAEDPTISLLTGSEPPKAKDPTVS
# CRX, sequence (O43186 whole entry): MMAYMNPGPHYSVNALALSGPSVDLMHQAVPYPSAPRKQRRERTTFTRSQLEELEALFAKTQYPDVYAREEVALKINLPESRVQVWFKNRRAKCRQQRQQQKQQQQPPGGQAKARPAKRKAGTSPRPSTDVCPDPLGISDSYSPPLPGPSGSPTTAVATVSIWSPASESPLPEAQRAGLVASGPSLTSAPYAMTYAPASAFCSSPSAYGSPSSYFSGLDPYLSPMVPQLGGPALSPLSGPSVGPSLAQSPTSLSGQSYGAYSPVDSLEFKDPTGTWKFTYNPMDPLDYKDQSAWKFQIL
# ELF4, sequence (Q99607 whole entry): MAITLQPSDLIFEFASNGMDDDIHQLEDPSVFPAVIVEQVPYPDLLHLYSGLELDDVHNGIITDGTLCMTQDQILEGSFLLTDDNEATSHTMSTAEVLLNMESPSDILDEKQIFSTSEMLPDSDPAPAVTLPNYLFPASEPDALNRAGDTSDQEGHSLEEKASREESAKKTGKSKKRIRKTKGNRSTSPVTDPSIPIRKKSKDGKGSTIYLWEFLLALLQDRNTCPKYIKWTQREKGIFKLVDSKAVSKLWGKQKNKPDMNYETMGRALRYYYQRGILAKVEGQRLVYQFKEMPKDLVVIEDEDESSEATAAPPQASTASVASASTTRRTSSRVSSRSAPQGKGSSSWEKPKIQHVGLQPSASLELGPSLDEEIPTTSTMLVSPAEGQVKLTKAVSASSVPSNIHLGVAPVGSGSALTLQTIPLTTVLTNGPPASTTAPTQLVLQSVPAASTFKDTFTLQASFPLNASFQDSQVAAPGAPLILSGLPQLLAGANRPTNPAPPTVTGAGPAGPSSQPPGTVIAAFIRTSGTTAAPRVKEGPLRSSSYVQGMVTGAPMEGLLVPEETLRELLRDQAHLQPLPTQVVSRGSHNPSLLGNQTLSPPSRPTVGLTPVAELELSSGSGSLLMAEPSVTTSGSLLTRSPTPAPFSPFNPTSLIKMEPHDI
# ELF1, sequence (P32519 whole entry): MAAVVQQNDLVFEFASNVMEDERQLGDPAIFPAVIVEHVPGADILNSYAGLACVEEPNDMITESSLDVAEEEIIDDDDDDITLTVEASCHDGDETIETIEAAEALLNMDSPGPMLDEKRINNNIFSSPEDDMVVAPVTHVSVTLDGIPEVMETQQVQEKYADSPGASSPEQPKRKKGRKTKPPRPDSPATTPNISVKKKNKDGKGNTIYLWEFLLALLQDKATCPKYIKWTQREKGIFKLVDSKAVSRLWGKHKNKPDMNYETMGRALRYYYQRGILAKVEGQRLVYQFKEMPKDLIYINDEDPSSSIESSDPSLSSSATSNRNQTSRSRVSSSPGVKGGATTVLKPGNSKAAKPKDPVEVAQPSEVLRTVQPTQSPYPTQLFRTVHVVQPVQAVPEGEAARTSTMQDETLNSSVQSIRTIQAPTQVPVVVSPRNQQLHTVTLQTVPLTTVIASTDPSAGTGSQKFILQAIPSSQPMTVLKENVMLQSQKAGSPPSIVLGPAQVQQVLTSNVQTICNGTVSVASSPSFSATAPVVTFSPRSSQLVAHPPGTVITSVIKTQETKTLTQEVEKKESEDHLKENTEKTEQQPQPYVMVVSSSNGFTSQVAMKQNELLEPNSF
# ETV1, sequence (P50549 whole entry): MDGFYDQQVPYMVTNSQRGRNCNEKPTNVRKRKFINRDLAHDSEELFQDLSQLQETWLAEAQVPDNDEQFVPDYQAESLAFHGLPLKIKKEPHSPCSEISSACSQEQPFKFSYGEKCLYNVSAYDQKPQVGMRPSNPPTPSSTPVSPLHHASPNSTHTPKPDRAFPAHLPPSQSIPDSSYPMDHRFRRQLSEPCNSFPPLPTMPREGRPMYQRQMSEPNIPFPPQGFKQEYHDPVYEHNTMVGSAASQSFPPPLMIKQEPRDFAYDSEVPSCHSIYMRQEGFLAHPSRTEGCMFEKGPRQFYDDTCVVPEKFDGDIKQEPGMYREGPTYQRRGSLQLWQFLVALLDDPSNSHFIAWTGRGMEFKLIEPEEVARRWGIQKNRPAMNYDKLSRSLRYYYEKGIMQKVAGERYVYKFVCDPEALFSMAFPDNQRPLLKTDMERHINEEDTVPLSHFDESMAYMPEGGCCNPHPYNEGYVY
# ETV5, sequence (P41161 whole entry): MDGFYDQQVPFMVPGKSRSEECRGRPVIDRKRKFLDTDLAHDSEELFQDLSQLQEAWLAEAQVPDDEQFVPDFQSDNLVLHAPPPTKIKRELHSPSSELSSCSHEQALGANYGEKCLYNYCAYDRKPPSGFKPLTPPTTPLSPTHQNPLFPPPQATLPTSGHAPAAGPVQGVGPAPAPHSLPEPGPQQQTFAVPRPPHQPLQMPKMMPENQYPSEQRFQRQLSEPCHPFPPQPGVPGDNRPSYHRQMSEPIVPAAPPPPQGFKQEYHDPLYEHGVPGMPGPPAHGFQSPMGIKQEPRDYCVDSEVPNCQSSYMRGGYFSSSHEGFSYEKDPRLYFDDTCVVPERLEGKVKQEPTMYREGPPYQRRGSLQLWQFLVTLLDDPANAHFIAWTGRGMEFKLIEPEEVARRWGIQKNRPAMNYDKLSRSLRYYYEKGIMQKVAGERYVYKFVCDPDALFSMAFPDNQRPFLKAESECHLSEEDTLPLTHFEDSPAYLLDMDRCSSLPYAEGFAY
# SPIB, sequence (Q01892 whole entry): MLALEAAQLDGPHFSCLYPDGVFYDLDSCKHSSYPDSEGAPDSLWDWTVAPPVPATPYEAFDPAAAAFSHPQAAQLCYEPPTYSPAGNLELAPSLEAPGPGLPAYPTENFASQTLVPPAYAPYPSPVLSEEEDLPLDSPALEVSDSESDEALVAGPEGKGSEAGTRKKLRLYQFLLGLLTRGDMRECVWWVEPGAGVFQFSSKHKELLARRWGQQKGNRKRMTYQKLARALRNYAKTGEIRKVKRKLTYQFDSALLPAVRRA
sequence,measurement,setting,value
TCGCTA,binding signal,FLI1,"1.17 fold enrichment (6-mer frequency, TF over GST control)"
same,binding signal,ELK1,"1.09 fold enrichment (6-mer frequency, TF over GST control)"
same,binding signal,GABPA,"1.24 fold enrichment (6-mer frequency, TF over GST control)"
same,binding signal,ERG,"1.07 fold enrichment (6-mer frequency, TF over GST control)"
same,binding signal,ELF1,"1.11 fold enrichment (6-mer frequency, TF over GST control)"
same,binding signal,EHF,"1.02 fold enrichment (6-mer frequency, TF over GST control)"
same,binding signal,SPI1,"1.04 fold enrichment (6-mer frequency, TF over GST control)"
same,binding signal,SPIB,"1.05 fold enrichment (6-mer frequency, TF over GST control)"
same,binding signal,ELK3,"1.23 fold enrichment (6-mer frequency, TF over GST control)"
same,binding signal,FEV,"1.08 fold enrichment (6-mer frequency, TF over GST control)"
same,binding signal,ETV5,"1.07 fold enrichment (6-mer frequency, TF over GST control)"
same,binding signal,HSF1,"1.15 fold enrichment (6-mer frequency, TF over GST control)"
same,binding signal,SPIC,"1.06 fold enrichment (6-mer frequency, TF over GST control)"
same,binding signal,ELF4,"1.11 fold enrichment (6-mer frequency, TF over GST control)"
same,binding signal,ELK4,"1.16 fold enrichment (6-mer frequency, TF over GST control)"
same,binding signal,ETV2,"1.24 fold enrichment (6-mer frequency, TF over GST control)"
same,binding signal,ELF3,"1.03 fold enrichment (6-mer frequency, TF over GST control)"
same,binding signal,CRX,"1.12 fold enrichment (6-mer frequency, TF over GST control)"
same,binding signal,ETV1,"1.08 fold enrichment (6-mer frequency, TF over GST control)"
